From PubChem BioAssay (Tox21)
Several values for one entry are separate records, joined by “and”; a condition that tells them apart may be missing. Identical values can stand only once. Values without a mark were called inactive. Records with an inconclusive call do not appear. Entries that show only a call come without a potency. Activity calls are given as the source filed them. Unless noted, the call rests on the fitted dose curve; in most records, active means well fitted curve in the direction sought with a large enough effect in the repeat runs; inconclusive means weak or mixed curves; inactive means no such curve, though single readings can be large; an effect the other way counts as inactive or inconclusive.

Legend:
[1] = qHTS assay to identify small molecule agonists of the androgen receptor (AR) signaling pathway in the presence of an antagonist - cell viability counter screen (AID 1259379); further: nearly all actives have a fitted effect of over 25% in size; further: potency means the concentration at half of the fitted maximal effect;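 on activity change, negative = cytotoxicity: MDA-kb2 human breast cancer cells carrying an MMTV luciferase reporter; series mostly up to about 92 µM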
How it was run: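 Cells: MDA-kb2 (MMTV-luc, AR and GR elements), 3,000/well, 5 hr settle. Added: nilutamide 3.0uM final, then compounds (15 conc.). Incubation: 16 hr, 37C, no CO2. Read-out: CellTiter-Fluor, 1 hr, fluorescence.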

[2] = qHTS assay to identify small molecule antagonists of the estrogen receptor beta (ER-beta) signaling pathway - cell viability counter screen (AID 1259382); further: nearly all actives have a fitted effect of over 55% in size; further: potency means the concentration at half of the fitted maximal effect; on activity change, negative = cytotoxicity: series mostly up to about 92 µM
How it was run: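 Cells: ER-beta-UAS-bla HEK293T, 2,000/well, 2% CS-FBS, 6 hr settle. Cpd + E2 (1nM final), 16 hr, 37C/5% CO2. Bla FRET substrate 2 hr RT, then CellTiter-Glo 30 min RT, luminescence.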

[3] = target: Estrogen receptor (Homo sapiens) (UniProt P03372); assay: qHTS assay to identify small molecule agonists of the estrogen receptor alpha (ER-alpha) signaling pathway in the presence of an antagonist (AID 1259383; calls by dose curve; further: top concentration of the series differs between compounds; nearly all actives have a fitted effect of over 15% in size)
Estrogen receptor (Homo sapiens), sequence (P03372 whole entry, looked up): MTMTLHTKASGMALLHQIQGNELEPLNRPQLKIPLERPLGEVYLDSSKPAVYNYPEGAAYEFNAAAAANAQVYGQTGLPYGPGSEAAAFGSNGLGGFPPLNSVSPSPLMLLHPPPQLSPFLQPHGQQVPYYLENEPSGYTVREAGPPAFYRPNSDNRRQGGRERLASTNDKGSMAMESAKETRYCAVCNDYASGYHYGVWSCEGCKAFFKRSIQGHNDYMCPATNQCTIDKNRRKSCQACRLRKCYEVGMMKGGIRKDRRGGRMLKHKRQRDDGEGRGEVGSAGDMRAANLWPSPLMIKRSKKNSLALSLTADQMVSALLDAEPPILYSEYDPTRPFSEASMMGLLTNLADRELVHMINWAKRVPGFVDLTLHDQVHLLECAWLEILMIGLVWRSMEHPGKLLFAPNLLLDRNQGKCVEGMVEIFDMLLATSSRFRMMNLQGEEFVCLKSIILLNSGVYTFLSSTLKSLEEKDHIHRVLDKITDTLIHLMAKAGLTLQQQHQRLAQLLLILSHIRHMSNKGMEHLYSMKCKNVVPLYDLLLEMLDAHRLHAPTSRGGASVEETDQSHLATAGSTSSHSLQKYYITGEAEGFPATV
How it was run: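 VM7Luc4E2, endog. ER-alpha + 4×ERE-luc; charcoal-stripped FBS, phenol red-free, 5 d; 24hr plating; +10.0nM ICI-182,780 (final); cpds 15 conc, 22hr, 37C/5% CO2; ONE-Glo luminescence.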

[4] = qHTS assay to identify small molecule agonists or antagonists of the thyroid stimulating hormone receptor (TSHR) signaling pathway - wild type cell line counter screen (AID 1259384; calls by dose curve)
How it was run: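 Wild-type Hek293 cells, 800/well, 18 h at 37C, then compound with Ro20-1724 for 30 min RT. cAMP by HTRF (cAMP-d2/anti-cAMP cryptate), 1 h RT, fluorescence read. 15 concentrations, triplicates.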

[5] = qHTS assay to identify small molecule agonists of the estrogen receptor alpha (ER-alpha) signaling pathway in the presence of an antagonist - cell viability counter screen (AID 1259386);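 further: series mostly up to about 92 µM; cells exposed to compounds for 22 h at 37 °C before the viability read; nearly all actives have a fitted effect of over 30% in size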
How it was run: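 VM7Luc4E2, stripped-serum pre-culture 5 d; 24hr plating; +ICI-182,780 10.0nM final; cpds 15 conc, 22hr, 37C/5% CO2; CellTiter-Fluor added at 21hr, fluorescence 1hr later.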

[6] = target: Progesterone receptor (Homo sapiens) (UniProt P06401); assay: qHTS assay to identify small molecule agonists of the progesterone receptor (PR) signaling pathway (AID 1346784; calls by dose curve; further: nearly all actives have a fitted effect of over 30% in size)
Progesterone receptor (Homo sapiens), sequence (P06401 whole entry, looked up): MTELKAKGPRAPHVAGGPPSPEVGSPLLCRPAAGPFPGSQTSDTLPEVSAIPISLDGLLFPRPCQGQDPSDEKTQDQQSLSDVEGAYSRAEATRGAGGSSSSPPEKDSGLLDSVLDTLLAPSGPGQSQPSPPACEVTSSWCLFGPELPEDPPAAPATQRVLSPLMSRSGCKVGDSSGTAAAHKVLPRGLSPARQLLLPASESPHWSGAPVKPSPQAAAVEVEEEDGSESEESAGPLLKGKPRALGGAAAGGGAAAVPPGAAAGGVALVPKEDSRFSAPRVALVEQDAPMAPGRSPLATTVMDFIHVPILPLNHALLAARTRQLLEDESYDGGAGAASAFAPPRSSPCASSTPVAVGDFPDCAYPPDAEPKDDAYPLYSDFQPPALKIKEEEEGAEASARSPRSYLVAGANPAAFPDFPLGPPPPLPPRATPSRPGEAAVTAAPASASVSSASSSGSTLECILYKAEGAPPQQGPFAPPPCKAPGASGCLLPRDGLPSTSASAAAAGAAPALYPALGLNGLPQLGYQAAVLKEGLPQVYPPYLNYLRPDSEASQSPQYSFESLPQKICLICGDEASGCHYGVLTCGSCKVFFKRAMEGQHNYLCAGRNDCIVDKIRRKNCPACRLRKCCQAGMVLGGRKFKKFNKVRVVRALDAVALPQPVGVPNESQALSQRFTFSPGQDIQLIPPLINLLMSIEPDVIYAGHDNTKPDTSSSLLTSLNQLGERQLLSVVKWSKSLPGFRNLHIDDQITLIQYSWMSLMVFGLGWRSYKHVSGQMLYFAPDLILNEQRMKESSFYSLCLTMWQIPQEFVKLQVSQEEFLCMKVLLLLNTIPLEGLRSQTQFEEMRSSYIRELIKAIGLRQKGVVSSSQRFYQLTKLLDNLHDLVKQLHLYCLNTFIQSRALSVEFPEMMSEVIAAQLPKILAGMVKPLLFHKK
How it was run: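 The screen uses PR-UAS-bla HEK 293T cells in charcoal-stripped serum (2%). Compounds are applied for 16 hr at 37C after a 6 hr pre-incubation, and reporter activity is detected with a FRET beta-lactamase substrate after 2 hr at room temperature.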

[7] = target: Progesterone receptor (Homo sapiens) (UniProt P06401); assay: qHTS assay to identify small molecule antagonists of the progesterone receptor (PR) signaling pathway (AID 1346795; active means well fitted inhibition curve with a large enough effect in the signal ratio in the repeat runs, not every such curve was filed as active; the % refers to the signal ratio)
How it was run: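 After 6 hr plating at 37C in 2% stripped-serum medium, PR-UAS-bla HEK293T cells got compounds, then 1 nM R5020. Sixteen hours later, LiveBLAzer substrate was applied for 2 hr at room temperature and fluorescence was recorded.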

[8] = qHTS assay to identify small molecule antagonists of the progesterone receptor (PR) signaling pathway - cell viability counter screen (AID 1346798); further: nearly all actives have a fitted effect of over 50% in size; further: potency means the concentration at half of the fitted maximal effect; on activity change, negative = cytotoxicity: series mostly up to about 92 µM
How it was run: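 Viability was determined by ATP-based luminescence (CellTiter-Glo) in PR-UAS-bla HEK293T cells cultured in 2% charcoal-stripped serum and incubated 16 hr with compounds under R5020 stimulation.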

[9] = qHTS assay to identify small molecule agonists of the progesterone receptor (PR) signaling pathway - cell viability counter screen (AID 1346799; calls by dose curve; further: nearly all actives have a fitted effect of over 45% in size; further: potency means the concentration at half of the fitted maximal effect)
How it was run: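 Viability was scored by ATP luminescence (CellTiter-Glo, 30 min, room temperature) in the same wells used for the reporter readout, after 16 hr compound exposure of PR-UAS-bla HEK293T cells.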

[10] = qHTS assay to identify small molecule antagonists of the TGF-beta/Smad signaling pathway - cell viability counter screen (AID 1346824); further: nearly all actives have a fitted effect of over 50% in size; further: potency means the concentration at half of the fitted maximal effect
How it was run: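 SBE-bla HEK 293T cells, incubated overnight, then compound plus 0.25 ng/mL TGF-beta1 (stock added) for 5 hr at 37 C. Viability was read in the same wells by CellTiter-Glo luminescence after 30 min at room temperature.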

[11] = qHTS assay to identify small molecule agonists of the estrogen receptor beta (ER-beta) signaling pathway - cell viability counter screen (AID 1259380); further: nearly all actives have a fitted effect of over 30% in size; further: potency means the concentration at half of the fitted maximal effect
How it was run: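 HEK293T ER-beta-UAS-bla; 2% CS-FBS; 6 hr pre-plate, 16 hr cpd at 37C/5% CO2; LiveBLAzer read first, then CellTiter-Glo 30 min RT, luminescence.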

[12] = target: Androgen receptor (Homo sapiens) (UniProt P10275); assay: qHTS assay to identify small molecule agonists of the androgen receptor (AR) signaling pathway in the presence of an antagonist (AID 1259381; calls by dose curve; further: nearly all actives have a fitted effect of over 15% in size)
Androgen receptor (Homo sapiens), sequence (P10275 whole entry, looked up): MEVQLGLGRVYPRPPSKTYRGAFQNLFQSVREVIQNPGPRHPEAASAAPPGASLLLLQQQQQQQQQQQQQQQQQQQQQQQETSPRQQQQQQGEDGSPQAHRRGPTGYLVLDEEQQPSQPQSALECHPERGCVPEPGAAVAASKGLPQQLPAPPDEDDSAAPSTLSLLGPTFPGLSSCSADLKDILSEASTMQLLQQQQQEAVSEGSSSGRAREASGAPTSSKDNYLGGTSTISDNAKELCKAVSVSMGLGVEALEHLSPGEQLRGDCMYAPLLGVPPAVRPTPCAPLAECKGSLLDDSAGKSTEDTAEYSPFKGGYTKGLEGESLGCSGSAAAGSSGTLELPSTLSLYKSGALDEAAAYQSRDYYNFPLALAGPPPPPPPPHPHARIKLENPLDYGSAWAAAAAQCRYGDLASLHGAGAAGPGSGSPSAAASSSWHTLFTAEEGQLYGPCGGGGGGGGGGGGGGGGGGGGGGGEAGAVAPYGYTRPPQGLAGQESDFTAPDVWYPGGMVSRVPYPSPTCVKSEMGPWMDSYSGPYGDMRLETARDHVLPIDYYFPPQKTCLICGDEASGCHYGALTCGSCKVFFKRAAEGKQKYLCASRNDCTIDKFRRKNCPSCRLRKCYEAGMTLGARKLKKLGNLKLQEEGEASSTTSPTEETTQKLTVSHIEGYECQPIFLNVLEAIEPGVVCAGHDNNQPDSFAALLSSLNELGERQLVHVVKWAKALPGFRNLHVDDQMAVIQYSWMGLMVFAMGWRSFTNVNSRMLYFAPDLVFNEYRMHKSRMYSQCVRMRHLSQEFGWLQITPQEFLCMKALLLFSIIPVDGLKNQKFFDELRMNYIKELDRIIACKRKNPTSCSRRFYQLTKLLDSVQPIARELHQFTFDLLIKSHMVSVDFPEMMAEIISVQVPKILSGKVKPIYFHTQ
How it was run: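 MDA-kb2 cells, 3,000/well, rested 5hr at 37C/0% CO2 → nilutamide 3.0uM final or buffer → compounds, 15 conc. → 16hr at 37C → ONE-Glo, 30min RT → luminescence.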

[13] = qHTS assay to identify small molecule agonists of the TGF-beta/Smad signaling pathway - cell viability counter screen (AID 1346829); further: nearly all actives have a fitted effect of over 45% in size; further: potency means the concentration at half of the fitted maximal effect; on activity change, negative = cytotoxicity: top concentration of the series differs between compounds
How it was run: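 Same-well cytotoxicity: CellTiter-Glo added after the 2 hr room-temperature beta-lactamase substrate step, luminescence measured 30 min later; cells had 5 hr of compound at 37 C.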

[14] = qHTS assay to identify small molecule agonists of the TGF-beta/Smad signaling pathway (AID 1346859; active means well fitted activation curve with a large enough effect in the signal ratio in the repeat runs, not every such curve was filed as active; the % refers to the signal ratio; further: series mostly up to about 77 µM)
How it was run: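 Dual-wavelength fluorescence (460/530 nm emission) quantified beta-lactamase expression under the Smad binding element in HEK 293T cells following 5 hr compound treatment at 37 C.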

[15] = target: Thyrotropin receptor (Homo sapiens) (UniProt P16473); assay: qHTS assay to identify small molecule antagonists of the thyroid stimulating hormone receptor (TSHR) signaling pathway (AID 1259385; calls by dose curve; further: nearly all actives have a fitted effect of over 20% in size)
Thyrotropin receptor (Homo sapiens), sequence (P16473 whole entry, looked up): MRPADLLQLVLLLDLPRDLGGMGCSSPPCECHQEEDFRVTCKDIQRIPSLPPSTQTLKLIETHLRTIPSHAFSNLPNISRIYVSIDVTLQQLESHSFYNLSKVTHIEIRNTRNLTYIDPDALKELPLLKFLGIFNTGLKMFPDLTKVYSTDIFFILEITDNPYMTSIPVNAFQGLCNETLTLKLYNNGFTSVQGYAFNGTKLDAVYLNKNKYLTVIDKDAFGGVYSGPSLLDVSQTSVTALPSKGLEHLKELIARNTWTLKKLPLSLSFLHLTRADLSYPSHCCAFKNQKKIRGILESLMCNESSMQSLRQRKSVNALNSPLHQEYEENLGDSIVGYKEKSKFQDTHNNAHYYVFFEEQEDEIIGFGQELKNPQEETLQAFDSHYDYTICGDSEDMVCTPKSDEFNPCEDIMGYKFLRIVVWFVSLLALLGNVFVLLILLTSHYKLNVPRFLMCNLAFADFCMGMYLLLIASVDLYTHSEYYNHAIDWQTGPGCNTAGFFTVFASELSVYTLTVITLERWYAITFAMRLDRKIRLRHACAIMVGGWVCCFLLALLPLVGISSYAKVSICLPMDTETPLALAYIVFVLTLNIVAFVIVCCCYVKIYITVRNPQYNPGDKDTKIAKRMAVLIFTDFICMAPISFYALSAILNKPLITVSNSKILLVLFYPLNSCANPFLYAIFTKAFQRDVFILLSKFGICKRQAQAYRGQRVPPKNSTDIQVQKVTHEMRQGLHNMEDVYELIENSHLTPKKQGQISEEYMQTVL
How it was run: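 TSHR-HEK293 cells (800/well) plated 18 h, then compounds with Ro20-1724 and TSH at 1.5 ng/mL final, 30 min at room temperature. cAMP quantified by HTRF (cAMP-d2/anti-cAMP-cryptate, 1 h); 15 concentrations in triplicate.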

[16] = target: Thyrotropin-releasing hormone receptor (Homo sapiens) (UniProt P34981); assay: qHTS assay to identify small molecule antagonists of the thyrotropin-releasing hormone receptor (TRHR) signaling pathway (AID 1346877; active means well fitted inhibition curve with a large enough effect in the repeat runs, not every such curve was filed as active; further: series mostly up to about 51 µM)
Thyrotropin-releasing hormone receptor (Homo sapiens), sequence (P34981 whole entry, looked up): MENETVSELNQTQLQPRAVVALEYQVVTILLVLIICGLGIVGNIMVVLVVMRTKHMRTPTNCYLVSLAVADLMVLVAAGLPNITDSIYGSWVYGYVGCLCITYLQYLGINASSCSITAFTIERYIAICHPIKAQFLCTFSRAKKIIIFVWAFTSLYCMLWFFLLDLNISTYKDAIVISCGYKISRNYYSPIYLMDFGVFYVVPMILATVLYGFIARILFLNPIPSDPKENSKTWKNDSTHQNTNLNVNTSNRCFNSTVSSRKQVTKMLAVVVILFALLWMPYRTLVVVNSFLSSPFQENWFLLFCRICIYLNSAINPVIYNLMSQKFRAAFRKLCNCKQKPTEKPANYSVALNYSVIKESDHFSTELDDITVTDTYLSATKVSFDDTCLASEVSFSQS
How it was run: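 Intracellular calcium fluorescence, read kinetically every second over 3 min, reports TRH-evoked signalling in HEK293 cells carrying TRHR. Test compounds were added 5 min ahead of a 1 nM TRH challenge.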

[17] = target: Thyrotropin-releasing hormone receptor (Homo sapiens) (UniProt P34981); assay: qHTS assay to identify small molecule agonists of the thyrotropin-releasing hormone receptor (TRHR) signaling pathway (AID 1346891; calls by dose curve;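 further: HEK293 cells expressing TRHR with calcium dye readout; series mostly up to about 58 µM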)
How it was run: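 Kinetic fluorescence (3 min, 1 s intervals) reported intracellular calcium after compound transfer onto TRHR-Hek293 cells pre-loaded with dye for 2 h at 37 °C.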

[18] = target: Estrogen receptor beta (Homo sapiens) (UniProt Q92731); assay: qHTS assay to identify small molecule antagonists of the estrogen receptor beta (ER-beta) signaling pathway (AID 1259378; active means well fitted inhibition curve with a large enough effect in the signal ratio in the repeat runs, not every such curve was filed as active; the % refers to the signal ratio)
Estrogen receptor beta (Homo sapiens), sequence (Q92731 whole entry, looked up): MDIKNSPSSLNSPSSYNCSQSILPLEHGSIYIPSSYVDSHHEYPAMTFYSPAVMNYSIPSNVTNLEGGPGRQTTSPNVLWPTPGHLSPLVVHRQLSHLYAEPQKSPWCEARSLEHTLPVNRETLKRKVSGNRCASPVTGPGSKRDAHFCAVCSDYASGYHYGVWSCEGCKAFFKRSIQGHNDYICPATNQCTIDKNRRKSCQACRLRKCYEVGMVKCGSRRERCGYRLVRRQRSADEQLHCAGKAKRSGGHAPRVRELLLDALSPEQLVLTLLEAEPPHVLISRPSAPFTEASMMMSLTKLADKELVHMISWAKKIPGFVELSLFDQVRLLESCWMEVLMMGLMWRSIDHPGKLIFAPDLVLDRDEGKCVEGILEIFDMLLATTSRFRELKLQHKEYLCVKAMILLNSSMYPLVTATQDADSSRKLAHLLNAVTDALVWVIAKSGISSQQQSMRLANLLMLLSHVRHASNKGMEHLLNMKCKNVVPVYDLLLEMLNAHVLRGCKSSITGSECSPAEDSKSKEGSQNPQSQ
How it was run: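 ER-beta-UAS-bla HEK293T cells in 2% charcoal-stripped FBS medium treated with compound plus 1nM final 17-beta-estradiol for 16 hr at 37C. Beta-lactamase reporter read by FRET substrate fluorescence after 2 hours at room temperature.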

CC(C)(C)c1ccc(C(O)CCCN2CCC(C(O)(c3ccccc3)c3ccccc3)CC2)cc1 (stereo not drawn)
Potency [1]: 23.7 µM (active)
Potency [2]: inactive
Potency [3]: inactive
outcome [4]: inactive
Potency [5]: inactive
Potency [6]: inactive
Potency [7]: inactive
Potency [8]: inactive
Potency [9]: inactive
Potency [10]: inactive

Nc1cc(Cl)c(O)c(Cl)c1
Potency [1]: inactive
Potency [11]: inactive
outcome [12]: inactive
Potency [2]: inactive
Potency [3]: inactive
Potency [6]: inactive
Potency [7]: inactive
Potency [8]: inactive
Potency [9]: inactive
Potency [10]: inactive
Potency [13]: inactive
Potency [14]: inactive

CCCCCCCCCCCCCC[N+](C)(C)Cc1ccccc1
Potency [1]: 43.9 µM (active) and 29.8 µM (active) and 14.1 mM (active)
Potency [11]: 27.7 µM (active) and 10.6 µM (active) and 11.2 mM (active)
Potency [2]: 19.6 µM (active) and 9.44 µM (active) and 10 mM (active)
Potency [3]: inactive
outcome [4]: inactive
Potency [15]: inactive
Potency [5]: inactive
Potency [6]: inactive
Potency [8]: 55.3 µM (active) and 5.96 µM (active)
Potency [9]: 27.7 µM (active) and 6.68 µM (active) and 12.6 mM (active)
Potency [10]: 49.7 µM (active)
Potency [13]: 49.7 µM (active) and 19 µM (active)
Potency [14]: inactive

CCC(=O)C(=O)CC
Potency [1]: inactive
Potency [11]: inactive
Potency [2]: inactive
outcome [4]: inactive
Potency [15]: inactive
Potency [6]: inactive
Potency [7]: inactive
Potency [8]: inactive
Potency [9]: inactive
Potency [10]: inactive
Potency [14]: inactive
Potency [16]: inactive
outcome [17]: inactive

C=CC(C)(CCC=C(C)C)OC=O (stereo not drawn)
Potency [1]: inactive
Potency [11]: inactive
Potency [2]: inactive
Potency [3]: inactive
outcome [4]: inactive
Potency [15]: inactive
Potency [6]: inactive
Potency [7]: inactive
Potency [8]: inactive
Potency [9]: inactive
Potency [10]: inactive
Potency [13]: inactive
Potency [14]: inactive

ClCCl
Potency [1]: inactive
Potency [11]: inactive
outcome [12]: inactive
Potency [2]: inactive
Potency [3]: inactive
Potency [5]: inactive
Potency [6]: inactive
Potency [7]: inactive
Potency [8]: inactive
Potency [9]: inactive
Potency [10]: inactive
Potency [13]: inactive
Potency [14]: inactive
Potency [16]: inactive
outcome [17]: inactive

S=c1nccc[nH]1
Potency [1]: inactive
Potency [11]: inactive
Potency [2]: inactive
Potency [3]: inactive
Potency [6]: inactive
Potency [8]: inactive
Potency [10]: inactive
Potency [13]: inactive
Potency [14]: inactive
Potency [16]: inactive
outcome [17]: inactive

CCCCC/C=C\C/C=C\CCCCCCCC(=O)O
Potency [1]: inactive
Potency [11]: 43.3 µM (active)
Potency [3]: inactive
outcome [4]: inactive
Potency [15]: inactive
Potency [5]: inactive
Potency [7]: inactive
Potency [8]: inactive
Potency [10]: inactive
Potency [16]: inactive
outcome [17]: inactive

CCC(COC(=O)CCS)(COC(=O)CCS)COC(=O)CCS
Potency [1]: inactive
Potency [11]: inactive
Potency [2]: inactive
Potency [3]: inactive
outcome [4]: inactive
Potency [15]: inactive
Potency [5]: inactive
Potency [7]: inactive
Potency [8]: inactive
Potency [10]: inactive
Potency [13]: inactive
Potency [14]: inactive
Potency [16]: inactive
outcome [17]: inactive

COc1cc2nc(N3CCN(C(=O)c4ccco4)CC3)nc(N)c2cc1OC
activity, negative = inhibition [18]: 1.22% [at 19 µM]
activity change, negative = cytotoxicity [2]: -13.3% [at 19 µM]
activation [3]: 0.868% [at 19 µM]
cAMP activity change [4]: -1.07% [at 18.9 µM]
activity change, negative = inhibition [15]: -8.31% [at 19 µM]
activity change, negative = cytotoxicity [5]: -1.18% [at 19 µM]
activation [6]: 4.29% [at 19 µM]
activity change, negative = inhibition [7]: 5.13% [at 18.9 µM]
activity change, negative = cytotoxicity [8]: -16.5% [at 18.9 µM]
activity change, negative = cytotoxicity [9]: 2.28% [at 19 µM]
activity change, negative = cytotoxicity [13]: 0.758% [at 15.8 µM]
activation [14]: -4.52% [at 15.8 µM]

Cc1cccc(C(=O)O)c1O
Potency [1]: inactive
Potency [11]: inactive
Potency [2]: inactive
Potency [3]: inactive
outcome [4]: inactive
Potency [15]: inactive
Potency [5]: inactive
Potency [7]: inactive
Potency [8]: inactive
Potency [10]: inactive
Potency [14]: inactive
Potency [16]: inactive
outcome [17]: inactive

CCCCCCOC(=O)C(C)CC (stereo not drawn)
Potency [1]: inactive
Potency [11]: inactive
outcome [12]: inactive
Potency [2]: inactive
Potency [3]: inactive
outcome [4]: inactive
Potency [15]: inactive
Potency [5]: inactive
Potency [6]: inactive
Potency [7]: inactive
Potency [9]: inactive
Potency [10]: inactive
Potency [13]: inactive
Potency [14]: inactive
Potency [16]: inactive
outcome [17]: inactive
